Unmarked numbers belong to inactive results. Results filed as inconclusive are left out. Entries that show only a call come without a potency. Calls of active or inactive are those of the source. Unless noted, calls come from the whole dose curve; as a rule, active = well fitted curve in the direction sought with a large enough effect in the repeat runs; inconclusive = weak or mixed curves; inactive = no such curve, though single readings can be large; an effect the other way counts as inactive or inconclusive.
Tests used:
[1] = qHTS assay to identify small molecule antagonists of the androgen receptor (AR) signaling pathway using the MDA cell line in the presence of 0.5 nM R1881 - cell viability counter screen (AID 1259242); note: nearly all actives have a fitted effect of over 45% in size; note: potency is the fitted concentration of half-maximal effect
Outline: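 Live-cell protease activity was measured by CellTiter-Fluor fluorescence after 30 min. Before that, MDA-kb2 MMTV-luciferase cells had 16 hr at 37C without CO2, exposed to test compounds and 0.5 nM R1881 final.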

[2] = qHTS assay to identify small molecule HDAC inhibitors - cell viability counter screen (AID 1259365); note: series mostly up to about 92 µM; nearly all actives have a fitted effect of over 50% in size
Outline: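 Counter screen in wild-type HCT-116 cells: compounds dissolved in DMSO are pin-transferred onto overnight-plated cells and left 2hr at 37C. ATP-based CellTiter-Glo luminescence then measures viable cells.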

[3] = qHTS assay to identify small molecule agonists of the sonic hedgehog signaling (Shh) pathway - cell viability counter screen (AID 1259366); note: nearly all actives have a fitted effect of over 50% in size; note: potency is the fitted concentration of half-maximal effect
Outline: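 Cells are plated at 2,000 per well and left 4hr at 37C, 5% CO2 before compound addition. After 23hr of treatment, CellTiter-Fluor reagent is added for 1hr at 37C and fluorescence is measured.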

[4] = qHTS assay to identify small molecule antagonists of the sonic hedgehog signaling (Shh) pathway - cell viability counter screen (AID 1259367); note: nearly all actives have a fitted effect of over 55% in size; note: potency is the fitted concentration of half-maximal effect
Outline: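 Fluorescence read-out (CellTiter-Fluor, 1 hr at 37C) taken after 23 hr compound treatment of 3T3 Gli1-Luc cells stimulated with conditioned medium. Cells were seeded at 2,000 per well and pre-incubated 4 hr.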

[5] = qHTS assay to identify small molecule agonists of the sonic hedgehog signaling (Shh) pathway (AID 1259368; calls by dose curve;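 note: NIH/3T3-derived 3T3Gli1-Luc cells carrying a stable Gli1-driven firefly luciferase reporter; series mostly up to about 92 µM; nearly all actives have a fitted effect of over 15% in size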)
Outline: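 Luminescence was read after 30 min at room temperature with luciferase reagent. Before that, 3T3Gli1-Luc cells (NIH/3T3 clone, stable Gli1-Luc reporter; 2,000/well) were exposed to compounds for 24 hr at 37C, 5% CO2, compounds being added 4 hr post-plating.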

[6] = target: Estrogen receptor beta (Homo sapiens) (UniProt Q92731); experiment: qHTS assay to identify small molecule agonists of the estrogen receptor beta (ER-beta) signaling pathway (AID 1259377; active = well fitted activation curve with a large enough effect in the signal ratio in the repeat runs, not every such curve was filed as active; the % refers to the signal ratio)
Estrogen receptor beta (Homo sapiens), sequence (Q92731 whole entry, looked up, the tested form may be a part): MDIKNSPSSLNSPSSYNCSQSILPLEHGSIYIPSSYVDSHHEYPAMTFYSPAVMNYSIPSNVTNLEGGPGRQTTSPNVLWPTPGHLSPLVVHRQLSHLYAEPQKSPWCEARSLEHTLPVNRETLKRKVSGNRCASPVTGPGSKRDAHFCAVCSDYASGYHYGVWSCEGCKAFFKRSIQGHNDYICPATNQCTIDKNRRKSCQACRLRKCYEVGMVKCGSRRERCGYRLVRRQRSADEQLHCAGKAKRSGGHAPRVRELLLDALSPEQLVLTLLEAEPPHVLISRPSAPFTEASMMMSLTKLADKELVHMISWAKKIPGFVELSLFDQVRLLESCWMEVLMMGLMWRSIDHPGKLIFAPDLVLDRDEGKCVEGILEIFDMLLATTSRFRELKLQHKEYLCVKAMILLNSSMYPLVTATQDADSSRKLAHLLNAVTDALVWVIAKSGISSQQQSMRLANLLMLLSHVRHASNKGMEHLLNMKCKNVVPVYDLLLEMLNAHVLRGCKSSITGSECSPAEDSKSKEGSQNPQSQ
Outline: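 Agonist mode cell assay in GripTite HEK293T cells expressing an ER-beta fusion that drives beta-lactamase from an Upstream Activator Sequence; 16 hr compound exposure at 37C, then 2 h LiveBLAzer B/G FRET substrate at room temperature, fluorescence read-out.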

[7] = target: Estrogen receptor beta (Homo sapiens) (UniProt Q92731); experiment: qHTS assay to identify small molecule antagonists of the estrogen receptor beta (ER-beta) signaling pathway (AID 1259378; active = well fitted inhibition curve with a large enough effect in the signal ratio in the repeat runs, not every such curve was filed as active; the % refers to the signal ratio; note: potency is the fitted concentration of half-maximal effect)
Outline: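 ER-beta-UAS-bla HEK293T cells in 2% charcoal-stripped FBS medium treated with compound plus 1nM final 17-beta-estradiol for 16 hr at 37C. Beta-lactamase reporter read by FRET substrate fluorescence after 2 hours at room temperature.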

[8] = qHTS assay to identify small molecule agonists of the androgen receptor (AR) signaling pathway in the presence of an antagonist - cell viability counter screen (AID 1259379); note: nearly all actives have a fitted effect of over 25% in size; note: potency is the fitted concentration of half-maximal effect
Outline: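 Cytotoxicity counter-screen run in the same wells as the nilutamide-challenged (3.0 µM final) AR agonist assay in MDA-kb2 cells. Compounds tested at 15 concentrations for 16 h, 37 °C without CO2; CellTiter-Fluor fluorescence read.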

[9] = qHTS assay to identify small molecule agonists of the estrogen receptor beta (ER-beta) signaling pathway - cell viability counter screen (AID 1259380); note: nearly all actives have a fitted effect of over 30% in size; note: potency is the fitted concentration of half-maximal effect
Outline: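 Cell viability counter screen: CellTiter-Glo luminescence (30 min, room temperature) measured in the same wells as the beta-lactamase readout, after 16 hr compound exposure at 37C of ER-beta-bla HEK293T cells in 2% charcoal-stripped FBS medium.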

[10] = qHTS assay to identify small molecule antagonists of the estrogen receptor beta (ER-beta) signaling pathway - cell viability counter screen (AID 1259382); note: nearly all actives have a fitted effect of over 55% in size; note: potency is the fitted concentration of half-maximal effect
Outline: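 Cytotoxicity was measured in the same wells by CellTiter-Glo luminescence after 30 min at room temperature. Cells were ER-beta-bla HEK293T in charcoal-stripped serum, given compound together with 1 nM E2 and incubated 16 h at 37C.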

[11] = qHTS assay to identify small molecule agonists or antagonists of the thyroid stimulating hormone receptor (TSHR) signaling pathway - wild type cell line counter screen (AID 1259384; calls by dose curve)
Outline: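 Wild-type Hek293 cells, 800/well, 18 h at 37C, then compound with Ro20-1724 for 30 min RT. cAMP by HTRF (cAMP-d2/anti-cAMP cryptate), 1 h RT, fluorescence read. 15 concentrations, triplicates.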

[12] = target: Thyrotropin receptor (Homo sapiens) (UniProt P16473); experiment: qHTS assay to identify small molecule antagonists of the thyroid stimulating hormone receptor (TSHR) signaling pathway (AID 1259385; calls by dose curve; note: nearly all actives have a fitted effect of over 20% in size)
Thyrotropin receptor (Homo sapiens), sequence (P16473 whole entry, looked up): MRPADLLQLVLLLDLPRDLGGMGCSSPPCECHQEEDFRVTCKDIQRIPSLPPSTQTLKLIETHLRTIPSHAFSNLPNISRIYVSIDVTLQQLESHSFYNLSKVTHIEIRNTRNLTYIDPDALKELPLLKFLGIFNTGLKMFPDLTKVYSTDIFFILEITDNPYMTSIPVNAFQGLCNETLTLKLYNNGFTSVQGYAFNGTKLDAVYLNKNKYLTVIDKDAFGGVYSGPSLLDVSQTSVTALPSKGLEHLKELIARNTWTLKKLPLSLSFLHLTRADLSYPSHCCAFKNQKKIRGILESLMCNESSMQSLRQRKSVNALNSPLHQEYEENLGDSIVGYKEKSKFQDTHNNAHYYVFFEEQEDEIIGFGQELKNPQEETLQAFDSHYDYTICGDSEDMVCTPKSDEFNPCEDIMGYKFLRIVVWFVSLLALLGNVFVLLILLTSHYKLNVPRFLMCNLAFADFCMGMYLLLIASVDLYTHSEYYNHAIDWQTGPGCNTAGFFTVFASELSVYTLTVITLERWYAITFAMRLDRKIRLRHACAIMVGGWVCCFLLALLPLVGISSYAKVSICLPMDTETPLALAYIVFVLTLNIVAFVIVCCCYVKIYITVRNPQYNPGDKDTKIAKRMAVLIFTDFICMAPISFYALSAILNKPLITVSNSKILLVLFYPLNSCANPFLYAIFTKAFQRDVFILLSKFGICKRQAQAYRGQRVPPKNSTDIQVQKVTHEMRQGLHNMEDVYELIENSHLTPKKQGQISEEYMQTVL
Outline: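 TSHR-HEK293 cells (800/well) plated 18 h, then compounds with Ro20-1724 and TSH at 1.5 ng/mL final, 30 min at room temperature. cAMP quantified by HTRF (cAMP-d2/anti-cAMP-cryptate, 1 h); 15 concentrations in triplicate.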

[13] = qHTS assay to identify small molecule agonists of the estrogen receptor alpha (ER-alpha) signaling pathway in the presence of an antagonist - cell viability counter screen (AID 1259386); note: nearly all actives have a fitted effect of over 30% in size; note: potency is the fitted concentration of half-maximal effect
Outline: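 Compounds tested at 15 concentrations for 22 h at 37C alongside 10.0nM (final) ICI-182,780 antagonist, in VM7Luc4E2 cells grown in phenol red-free, charcoal-stripped medium. Viability read by CellTiter-Fluor fluorescence after 1 h reagent incubation.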

[14] = qHTS assay to identify small molecule HDAC inhibitors (AID 1259364); note: top concentration of the series differs between compounds; nearly all actives have a fitted effect of over 45% in size
Outline: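 Luminescence read after 30 min room-temperature HDAC-Glo incubation measures cellular class I/II HDAC activity. Compounds were applied for 2 hr at 37 C to HCT-116 wild-type cells seeded the day before.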

[15] = qHTS assay to identify small molecule antagonists of the sonic hedgehog signaling (Shh) pathway (AID 1259369; calls by dose curve; note: nearly all actives have a fitted effect of over 45% in size; note: potency is the fitted concentration of half-maximal effect)
Outline: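 Antagonist mode: compound added to 3T3 Gli1-Luc cells followed by conditioned-medium stimulation, 24 h at 37 C, 5% CO2. Inhibition taken as loss of Gli1-driven luciferase luminescence.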

[16] = target: Estrogen receptor (Homo sapiens) (UniProt P03372); experiment: qHTS assay to identify small molecule agonists of the estrogen receptor alpha (ER-alpha) signaling pathway in the presence of an antagonist (AID 1259383; calls by dose curve; note: top concentration of the series differs between compounds; nearly all actives have a fitted effect of over 15% in size)
Estrogen receptor (Homo sapiens), sequence (P03372 whole entry, looked up): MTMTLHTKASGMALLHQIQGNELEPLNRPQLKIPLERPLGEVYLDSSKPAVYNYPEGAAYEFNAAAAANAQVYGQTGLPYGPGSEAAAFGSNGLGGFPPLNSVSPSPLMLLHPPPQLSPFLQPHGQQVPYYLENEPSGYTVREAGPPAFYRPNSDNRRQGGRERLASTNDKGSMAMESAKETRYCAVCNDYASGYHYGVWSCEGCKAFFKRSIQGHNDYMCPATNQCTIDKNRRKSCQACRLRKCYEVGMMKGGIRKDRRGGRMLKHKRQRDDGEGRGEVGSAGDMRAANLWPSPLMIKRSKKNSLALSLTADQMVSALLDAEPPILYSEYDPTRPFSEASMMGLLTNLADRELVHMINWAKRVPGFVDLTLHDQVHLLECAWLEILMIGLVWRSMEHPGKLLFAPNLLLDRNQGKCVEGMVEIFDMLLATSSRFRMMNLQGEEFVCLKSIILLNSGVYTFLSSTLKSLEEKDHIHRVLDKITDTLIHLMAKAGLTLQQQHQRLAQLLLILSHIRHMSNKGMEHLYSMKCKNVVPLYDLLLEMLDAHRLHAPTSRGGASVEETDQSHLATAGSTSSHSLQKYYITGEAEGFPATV
Outline: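 Agonist-mode confirmation run in the presence of 10.0nM (final) ICI-182,780 antagonist. The reporter was ERE-driven luciferase in VM7Luc4E2 cells, grown in charcoal-stripped serum. Cells were exposed to 15-concentration compound series for 22hr, then ONE-Glo luminescence was read.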

[17] = target: Androgen receptor (Homo sapiens) (UniProt P10275); experiment: qHTS assay to identify small molecule agonists of the androgen receptor (AR) signaling pathway in the presence of an antagonist (AID 1259381; calls by dose curve; note: nearly all actives have a fitted effect of over 15% in size)
Androgen receptor (Homo sapiens), sequence (P10275 whole entry, looked up): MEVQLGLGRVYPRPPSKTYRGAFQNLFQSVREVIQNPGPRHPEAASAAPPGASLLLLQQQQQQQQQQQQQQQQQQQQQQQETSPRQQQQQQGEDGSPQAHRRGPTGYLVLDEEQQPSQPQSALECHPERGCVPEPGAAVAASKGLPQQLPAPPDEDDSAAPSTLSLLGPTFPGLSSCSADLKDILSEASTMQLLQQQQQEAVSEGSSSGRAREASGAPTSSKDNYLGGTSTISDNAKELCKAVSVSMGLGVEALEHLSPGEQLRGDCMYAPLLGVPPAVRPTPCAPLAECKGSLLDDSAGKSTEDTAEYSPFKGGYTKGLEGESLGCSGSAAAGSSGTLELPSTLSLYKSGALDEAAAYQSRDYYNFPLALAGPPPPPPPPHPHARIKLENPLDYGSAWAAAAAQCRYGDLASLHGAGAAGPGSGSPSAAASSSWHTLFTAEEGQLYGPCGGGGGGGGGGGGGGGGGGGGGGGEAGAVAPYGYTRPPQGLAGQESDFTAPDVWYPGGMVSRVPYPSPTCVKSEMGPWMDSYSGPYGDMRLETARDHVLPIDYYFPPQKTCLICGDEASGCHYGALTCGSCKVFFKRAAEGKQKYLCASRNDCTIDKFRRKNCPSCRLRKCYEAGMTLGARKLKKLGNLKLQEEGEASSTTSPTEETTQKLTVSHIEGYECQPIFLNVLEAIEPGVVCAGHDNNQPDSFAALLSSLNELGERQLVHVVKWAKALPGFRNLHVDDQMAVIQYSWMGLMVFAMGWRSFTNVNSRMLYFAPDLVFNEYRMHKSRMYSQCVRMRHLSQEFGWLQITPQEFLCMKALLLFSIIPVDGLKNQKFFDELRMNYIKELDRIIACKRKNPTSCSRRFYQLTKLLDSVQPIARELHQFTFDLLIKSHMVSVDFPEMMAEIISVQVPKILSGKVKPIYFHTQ
Outline: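 Agonist-mode confirmation run against 3.0 uM final nilutamide: compounds titrated at 15 concentrations onto MDA-kb2 MMTV-luciferase reporter cells. Luminescence measured with ONE-Glo following 16 hr incubation, 37C, 0% CO2.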

Row | SMILES | Potency [1] | Potency [2] | Potency [3] | Potency [4] | Potency [5] | Potency [6] | Potency [7] | Potency [8] | Potency [9] | Potency [10] | outcome [11] | Potency [12] | Potency [13] | Potency [14] | Potency [15] | Potency [16] | Potency [17]
1 | CCCCCCCCCC(=O)N(C)C | inactive | inactive | inactive | inactive | inactive | inactive | inactive | inactive | inactive | inactive | inactive | inactive | inactive | – | – | – | –
2 | Brc1ccccc1-c1ccccc1 | inactive | inactive | inactive | inactive | – | – | – | inactive | – | inactive | inactive | – | inactive | inactive | inactive | – | –
3 | CC1=C(/C=C/C(C)=C/C=C/C(C)=C\C=O)C(C)(C)CCC1 | inactive | inactive | – | – | inactive | – | – | – | 41 µM (active) | – | inactive | inactive | – | inactive | 25.8 µM (active) | – | –
4 | CN1[C@@H]2CC[C@H]1CC(OC(=O)C(CO)c1ccccc1)C2 (stereo partly specified) | inactive | inactive | inactive | inactive | – | – | – | inactive | 68.5 µM (active) | inactive | – | – | inactive | inactive | – | – | –
5 | CC(C)(C)CC(C)(C)c1ccccc1O | inactive | – | 54.8 µM (active) | 48.8 µM (active) | inactive | – | – | inactive | 43.5 µM (active) | 61.4 µM (active) | inactive | – | 61.4 µM (active) | inactive | 27.4 µM (active) | – | –
6 | CC1CCCNC1 (stereo unspecified) | inactive | inactive | – | 42.4 µM (active) | inactive | inactive | – | inactive | inactive | inactive | inactive | inactive | inactive | inactive | 26.7 µM (active) | inactive | –
7 | O=C1c2c(O)ccc(O)c2C(=O)c2c(NCCNCCO)ccc(NCCNCCO)c21 | 21.1 µM (active) | inactive | 21.1 µM (active) | 23.7 µM (active) | – | inactive | – | 11.9 µM (active) | inactive | inactive | – | – | 26.6 µM (active) | inactive | 0.0473 µM (active) | – | inactive
8 | C/C=C/C=N/NC(=O)c1ccncc1 | inactive | inactive | – | 26.6 µM (active) | inactive | inactive | – | inactive | inactive | inactive | inactive | – | inactive | inactive | inactive | – | –
9 | Clc1ccccc1CN1CCc2sccc2C1 | inactive | inactive | inactive | inactive | inactive | – | – | inactive | – | inactive | – | – | inactive | inactive | – | – | –
10 | Clc1ccc(C(Cn2ccnc2)OCc2ccsc2Cl)c(Cl)c1 (stereo unspecified) | inactive | inactive | – | – | inactive | – | 10.6 µM (active) | – | 23.7 µM (active) | 29.8 µM (active) | inactive | – | inactive | – | 11.9 µM (active) | inactive | –
11 | CC(C)c1ccc(O)c(C(C)C)c1 | inactive | inactive | inactive | inactive | inactive | inactive | – | inactive | – | inactive | inactive | inactive | inactive | – | inactive | inactive | –
